Out of some 310,000 compounds screened, about 14,000 (4.5%) showed an effect of 50% or more. The effect is printed as a negative number. This excerpt belongs to a sample that is enriched for strong results.
Target: human ether-à-go-go-related gene (hERG) potassium channel (human, UniProt Q12809)
Assay: primary screen, population patch clamp on CHO cells stably expressing hERG; higher = less effect of the substance
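Also: peak tail current of the secondary pulse compared with the same well before compound.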

Sequence of human ether-à-go-go-related gene (hERG) potassium channel (Q12809 whole entry, looked up): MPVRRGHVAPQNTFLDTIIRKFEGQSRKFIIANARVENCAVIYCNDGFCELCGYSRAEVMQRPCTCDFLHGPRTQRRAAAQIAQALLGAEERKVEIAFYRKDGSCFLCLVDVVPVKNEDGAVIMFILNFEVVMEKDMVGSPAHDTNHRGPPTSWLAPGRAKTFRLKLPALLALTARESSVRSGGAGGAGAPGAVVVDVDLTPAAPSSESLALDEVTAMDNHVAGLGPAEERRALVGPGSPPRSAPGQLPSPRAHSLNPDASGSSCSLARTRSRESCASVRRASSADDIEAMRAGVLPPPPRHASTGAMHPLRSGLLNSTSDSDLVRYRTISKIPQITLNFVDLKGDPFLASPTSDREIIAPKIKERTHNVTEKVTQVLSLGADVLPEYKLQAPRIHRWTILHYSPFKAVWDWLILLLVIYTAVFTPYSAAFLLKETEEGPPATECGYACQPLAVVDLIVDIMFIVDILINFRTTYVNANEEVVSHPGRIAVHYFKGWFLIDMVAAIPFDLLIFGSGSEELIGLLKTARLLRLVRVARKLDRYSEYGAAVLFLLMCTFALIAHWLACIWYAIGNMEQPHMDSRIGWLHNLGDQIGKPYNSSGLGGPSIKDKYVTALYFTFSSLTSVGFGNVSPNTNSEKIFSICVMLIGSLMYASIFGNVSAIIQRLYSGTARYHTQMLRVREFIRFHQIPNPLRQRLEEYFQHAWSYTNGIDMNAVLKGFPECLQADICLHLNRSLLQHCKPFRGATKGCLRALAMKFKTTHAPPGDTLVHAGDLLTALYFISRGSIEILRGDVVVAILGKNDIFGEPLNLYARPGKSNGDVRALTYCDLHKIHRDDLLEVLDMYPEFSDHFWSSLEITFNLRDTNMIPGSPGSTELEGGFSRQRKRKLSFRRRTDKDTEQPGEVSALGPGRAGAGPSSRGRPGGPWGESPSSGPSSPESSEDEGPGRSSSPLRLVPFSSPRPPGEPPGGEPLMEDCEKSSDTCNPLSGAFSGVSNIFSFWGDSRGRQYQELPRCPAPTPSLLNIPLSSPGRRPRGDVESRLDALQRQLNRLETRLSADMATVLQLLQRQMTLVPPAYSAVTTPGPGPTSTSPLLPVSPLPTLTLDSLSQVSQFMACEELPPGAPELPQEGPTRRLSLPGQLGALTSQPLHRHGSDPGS

Structure (SMILES)	hERG current change (%, negative = inhibition) at 10uM [%]
Cc1ccc(OCC(=O)Nc2ccccc2N2CCCC2)c(C)c1	-3.14
CCOCCCn1c(SCC(=O)Nc2cc(OC)ccc2OC)nc2ccccc2c1=O	-55.7
O=C(Cc1ccccc1)N1CCN(C2CCCCCC2)CC1.O=C(O)C(=O)O	-19.2
Cc1ccc(C(=O)Nc2ccccc2N2CCN(C(=O)C(C)C)CC2)cc1	-19.1
Cc1ccc(OCCOc2cccc3ccc(C)nc23)c([N+](=O)[O-])c1.O=C(O)C(=O)O	-10.7
CN(C)CCCN(C(=O)c1cccs1)c1nc(-c2ccccc2)cs1	-72.8
O=C(/C=C/c1ccco1)NC1CCCC1	17.4
NS(=O)(=O)c1ccc2nc(NC(=O)CS(=O)(=O)c3ccccc3)sc2c1	26.8
O=C1/C(=C/N(C(=O)c2ccco2)c2ccc(Br)cc2)Sc2ccccc21	-7.76
CCCCn1c(SCC(=O)N2CCC(C)CC2)nc2ccsc2c1=O	-70.7
Cc1ccc(C(=O)NC2CCN(CCCC(=O)c3ccc(F)cc3)CC2)cc1	-74
O=C(Nc1ccc(CN2CCCCC2)cc1)c1ccc2c(c1)OCO2	-64.3
CN(C)S(=O)(=O)c1cccc(NC(=O)CNCC2CCCCC2)c1.O=C(O)C(=O)O	-1.77
Cc1ccc(-n2nnnc2SCC(=O)Nc2ccc(N3CCN(C)CC3)cc2)c(C)c1	-21
CSc1ccc(/C=C(\NC(=O)c2ccc(C)cc2)C(=O)Nc2cccc(C)c2)cc1	15.6
COC(=O)C1=C(c2cccc(OCc3ccccc3)c2)C[C@@H]2CC[C@H]1N2C(=O)NNCc1ccccc1	10.8
CC1(C)CC(=O)C=C(NNC(=O)C2CCCCC2)C1	8.47
COC(=O)CSc1[nH]c2ccccc2c1[N+](=O)[O-]	7.33
CCNC(=O)NC(=O)COC(=O)c1ccccc1SCC(=O)NC(=O)NCC	3.64
NC(=O)CC1C(=O)N(c2ccc(Cl)cc2)C(=S)N1NC(=O)c1cccc(F)c1 (stereo not shown)	15.3
CCOC(=O)C(C)Sc1nc2ccccc2c(=O)n1CC1CCCCC1 (stereo not shown)	-10.1
COC(=O)N/N=C/c1ccccc1Cl	19.4
Cc1noc(C)c1C(=O)NCCc1ccccc1	0.324

Structure (SMILES)	hERG current change (%, negative = inhibition) at 10uM [%]
COc1ccc(O)c(CN2CCCC(N3CCN(c4ccccc4OC)CC3)C2)c1 (stereo not shown)	-11
O=C(CN1CCN(Cc2ccccc2)CC1)N/N=C/C=C/c1ccccc1[N+](=O)[O-]	-74.2
CCn1c(SCC(=O)NCc2ccco2)nnc1-c1cccs1	-8.86
Brc1ccc2c(c1)C(c1cccs1)=NNC(c1cccnc1)=N2	-14.5
Cc1ccc(C(=O)N/C(=C/C=C\c2ccccc2)C(=O)NCc2ccco2)cc1	-27.7
Cc1ccccc1C(=O)NNC(=O)Nc1ccccc1	11.6
Cc1nn2c(NCC(C)C)c3c(nc2c1-c1ccccc1)CCC3	4.8
Cc1noc(C(=O)Nc2c(C)nn(Cc3ccccc3)c2C)c1Cl	4.71
CCOC(=O)N1CCc2c(sc3ncn(C)c(=O)c23)C1	5.05
C=CCc1cccc2cc(C(=O)N3CCN(c4ccccn4)CC3)c(=O)oc12	-38.9
COc1ccnc(Oc2ccc(F)cc2)c1C(=O)N/C=N/OCc1c(Cl)cccc1Cl	-5.9
CCOC(=O)c1c2c3c(cccc3n(C)c1=O)C(=O)c1ccccc1-2	-71.8
CCCOc1ccccc1C(=O)N(Cc1cccc(Br)c1)C1CCS(=O)(=O)C1 (stereo not shown)	-35.4
COC(=O)CSc1nnc(CNc2ccc(Cl)cc2)n1Cc1ccccc1	-54.7
CN1CCN(c2ccc(Cl)cc2NC(=O)CN2C(=O)NC(C)(c3ccccc3)C2=O)CC1 (stereo not shown)	-23.7
CCOc1ccccc1C1CC(=O)Nc2cc3c(cc21)OCCO3 (stereo not shown)	-2.02
O=C(c1cccc(S(=O)(=O)N2CCCCCC2)c1)N1CCN(c2ccccc2)CC1	-68.8
Cc1oc(-c2cccs2)nc1CN1CCC(C(=O)N2CCCC2)CC1	-11.2
CCOC(=O)C1(Cc2cccc(OC)c2)CCN(Cc2cccc(O)c2)CC1	-54.7
Br.N=c1n(CC(=O)c2ccc([N+](=O)[O-])cc2)c2ccccc2n1Cc1ccc(Cl)cc1	-14.3
COc1ccc(C)cc1NC(=O)C(NCC1CCCO1)c1ccccc1 (stereo not shown)	-51.4
Fc1ccc(-c2nnc3ccc(N4CCCC4)nn23)cc1	5.51
COc1ccccc1N1CCN(CCC(=O)Nc2ccc3c(c2)OCO3)CC1	-26.7

Structure (SMILES)	hERG current change (%, negative = inhibition) at 10uM [%]
CCc1ccc(NC(=O)NCCN2CCN(c3ccc(OC)cc3)CC2)cc1	-14.1
CCN1CCN(Cc2ccc(NC(=O)c3cc(NC(=O)c4ccc5n[nH]nc5c4)cc(OC)c3)cc2C(F)(F)F)CC1	21.1
COc1ccc(-c2cc(C3CCNCC3)[nH]n2)cc1	18.7
CCN1CCN(C(=O)Cc2c(C)n(C(=O)c3ccc(Cl)cc3)c3ccc(OC)cc23)CC1.Cl	-38.6
CCn1c(SCc2ccc(C(=O)Nc3nccs3)cc2)nnc1-c1ccc(N)cc1	-22.2
Cc1c(C)c2ccc(OCC(=O)NCCN3CCOCC3)c(C)c2oc1=O	1.61
CCc1ccc(CN(C)C(=O)c2cc(COc3ccc(-n4cncn4)cc3)on2)cc1	-42.5
CCOC(=O)C1=C(COc2ccc(F)cc2Cl)NC(=O)NC1c1cc(C)ccc1C (stereo not shown)	10.6
O=C(CSc1nc(-c2ccccc2)nc2ccc(F)cc12)Nc1cccc(C(=O)O)c1	2.54
O=C(C1CCCO1)N1CCc2ccccc21 (stereo not shown)	17.1
Cc1ccc(C(=O)Nc2ccc3c(c2)OCO3)cc1S(=O)(=O)N1CCCCC1	-18.8
O=C(CN1CCN(Cc2ccc3c(c2)OCO3)CC1)Nc1ccc2c(c1)OCO2	-72.5
O/N=C1\CCSc2ccc(F)cc21	-6.52
CCOC(=O)N1CCN(C(=O)CSc2ccc3nnc(-c4ccccn4)n3n2)CC1	-36
COc1ccc(C(C(=O)NC2CCCC2)N(C(=O)c2ccoc2C)c2ccc(C)c(C)c2)cc1 (stereo not shown)	15.1
Nn1c(SCC(=O)NC(=O)Nc2ccc3c(c2)OCCO3)nnc1C1CC1	14.3
COc1ccc2nc(C)cc(Nc3ccc(N4CCN(C)CC4)cc3)c2c1	-1.75
COc1cc2c(cc1OC)-c1cc(OCCN3CCOCC3)nc(=O)n1CC2	-11.5
COc1ccc(Cl)cc1NC(=O)CCN1CCN(Cc2ccccc2)CC1	-64.6
O=C(Nc1cc(Cl)cc(Cl)c1)N1CCN(C(=O)C2CCCO2)CC1 (stereo not shown)	-26.4
CC(C)(C)OC(=O)N1CCC[C@H]1c1nnc(SCc2ccccc2Cl)o1	-5.07
CN(C)CCN(Cc1ccco1)C(=O)c1cc2c(Cl)nc3ccccc3c2s1	-70.1
COc1ccc(-c2nc(NC(=O)CSCCO)sc2C)cc1	-4.57

Structure (SMILES)	hERG current change (%, negative = inhibition) at 10uM [%]
O=C(Nc1nnc(-c2ccco2)o1)c1cccc(N2C(=O)CCC2=O)c1	7.91
Cl.O=C(CCc1ccc(S(=O)(=O)N2CCOCC2)cc1)N1CCN(Cc2ccc3c(c2)OCO3)CC1	-34.3
CCOC(=O)N1CCC(NCCNC(=O)c2ccc(F)cc2)CC1.Cl	-25.2
Cn1c2c(c(=O)n(C)c1=O)C(c1cc3c(cc1Br)OCO3)CC(=O)N2 (stereo not shown)	3.46
CCCc1nn(C(=O)c2ccccc2)c2c1C(=O)CC(C)(C)C2	11.5
CCOc1cc(C(=O)N2CCC(CC3CC(c4ccc(Cl)cc4)=NO3)(C(=O)NCC3CCCCC3)CC2)cc(OCC)c1OCC (stereo not shown)	1.25
Cc1oc2cc(OCc3cnn(-c4ccccc4)c3)ccc2c(=O)c1Oc1ccccc1F	-11.2
Cc1ccc(S(=O)(=O)CC(=O)N2CCN(c3cccc(C(F)(F)F)c3)CC2)cc1	-50.4
COc1ccccc1C1CC(c2ccc(NS(C)(=O)=O)cc2)=NN1C(=O)c1ccccc1 (stereo not shown)	-50.9
O=C(Cc1ccsc1)NNC(=O)c1ccc(F)cc1	-18.8
Cc1cc(NC(=O)Cn2nnc3sc4c(c3c2=O)CCCC4)no1	9.97
O=C(CNC(c1ccccc1)c1ccccc1)Nc1cc([N+](=O)[O-])ccc1Cl	10.7
COc1ccc(C(=O)C2CCN(C(=O)Nc3ccc(C)cc3)CC2)cc1	-9.82
COc1ccc(S(=O)(=O)N(C)C)cc1NC(=O)COC(=O)CC1CCCC1	-72.8
Cl.O=C(CN1CCC(NC(=O)c2ccccc2F)CC1)Nc1ccc2c(c1)OCCO2	6.04
C/C(=C\c1cc(C(=O)O)c(C)o1)CO	12.9
Cc1cc(C)nc(Nc2ccc(N3CCOCC3)cc2)n1	-5.99
COC(=O)c1ccccc1NC(=O)NCc1ccccc1	-3.24
CC(C)CC(=O)NC(=S)Nc1nc(-c2cccc3ccccc23)cs1	12.7
Cc1ccc(-n2c(SCC(=O)NCc3cccs3)nnc2-c2ccoc2C)cc1	-74.8
COc1ccccc1NC(=O)c1cc(Cl)ccc1NC(=O)c1ccco1	-1.81
COc1cc2nc(N(CCCN(C)C)C(=O)c3ccc(S(=O)(=O)N(C)C4CCCCC4)cc3)sc2cc1OC.Cl	-51.6

From paper PMC4336329 (PLoS ONE, 2015)
